Mito fusion act: qHTS Assay for Small Molecule Inhibitors of Mitochondrial Division or Activators of Mitochondrial Fusion; S. cerevisiae fusion-defective mutant growth rescue, CellTiterGlo 48 h; Potency, µM (titrated, usually from 46.1 µM), for inactives: top-dose growth rescue (activation), hits mostly activators; 320,000 compounds, 0.23% hits; AID 485298, 2010; also: % of control where 0% means no effect; nearly all actives have a fitted effect of over 45% in size
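Temperature-sensitive fusion-defective S. cerevisiae (e.g. fzo1-1, mgm1-5) were grown with compound in YPEG medium (3% ethanol, 3% glycerol) for 48 hours at 37C. Growth rescue was measured as viability by CellTiterGlo luminescence after 10 minutes at ambient.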
SW480 rereplic: A quantitative high throughput screen for small molecules that induce DNA re-replication in SW480 colon adenocarcinoma cells; Potency, µM (titrated, usually from 46.1 µM), for the others: at the highest dose re-replication activation, hits mostly activators; AID 624297, 2012; SW480 DNA re-replication, Hoechst DNA content imaging, 48 h; 340,000 compounds, 1.8% hits; also: % of control where 0% means no effect; nearly all actives have a fitted effect of over 55% in size
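Compounds, transferred as 23 nL by pin tool, were incubated with cells for 48 hr; DNA content per nucleus was then quantified by Hoechst staining and fluorescence plate imaging.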
Integrin act MD: qHTS for Activators of Integrin-Mediated Alleviation for Muscular Dystrophy; 350,000 compounds, 0.064% hits; AID 624291, 2012; alpha7betagal myoblasts, beta-gal FDG fluorescence, 48 h; Potency, µM (doses to about 38.3 µM), for the others: at the top dose activation, usual class: activators;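 also: 100% = response of the positive control SU9516; nearly all actives have a fitted effect of over 60% in size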
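Alpha7betagal+/- myoblasts (passage 13) were plated 16-24 hr, then exposed to compounds (1:260 dilution of DMSO stock) for 48 hours at 37C. After MPER lysis, β-galactosidase reporter activity was read as FDG fluorescence (ex 480/em 540) after 30 minutes.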
MCF10A rerep: A quantitative high throughput screen for small molecules that induce DNA re-replication in MCF 10a normal breast cells | MCF 10A DNA re-replication, Hoechst nuclear intensity, 48 h | Potency, µM (series often up to 46.1 µM), inactives show at the top dose activity, positive = re-replication, most hits filed as activators | 350,000 compounds, 2.9% hits; also: % of control where 0% means no effect; nearly all actives have a fitted effect of over 50% in size
AT treatment: qHTS Assay for Identifying a Potential Treatment of Ataxia-Telangiectasia; 320,000 compounds, 0.19% hits; Potency, µM (top dose mostly 57.5 µM), for inactives: at the top dose activation, usual class: activators; F2112 A-T fibroblasts, KAP-1 phosphorylation AlphaLISA; neocarzinostatin DNA damage 30 min before lysis; also: % of control where 0% means no effect; nearly all actives have a fitted effect of over 45% in size
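hTERT-immortalized A-T patient fibroblasts (F2112), 500 cells/well in OPTI-MEM, 1% FBS, got compounds for 60 min, then NCS for 30 min at 37C. Lysates were then assayed for phospho-KAP-1 by AlphaLISA (anti-pKAP1 donor, anti-KAP1 acceptor beads), 6 hr at 25C.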
An asterisk follows results filed as active; ? = inconclusive; · = not tested or not shown; [ ] = another dose, or the depositor's remark. This is a sample that favours compounds with a hit; in the whole collection about 4.2% have one here. Calls follow the shape of the dose curve; as a rule, active = well fitted activation curve with a large enough effect; inconclusive = small, poorly fitted or top-dose-only effect; inactive = no such curve, though single readings can be large or run the other way. Potency is read from the fitted curve at half-maximal effect.

SMILES | Mito fusion act | SW480 rereplic | Integrin act MD | MCF10A rerep | AT treatment
Cc1n[nH]c(C)c1S(=O)(=O)N1CCN(C2CCCCC2)CC1 | 6% | -5% | 34% | 11% | 5%
CC(C)(C)c1ccc2c(c1)OC(C(=O)N/N=C\c1ccccn1)CO2 (stereo not drawn) | 16µM* | -1% | 19% | ? | 8%
N#C/C(N=Nc1ccccc1O)=N\Nc1ccccc1O | -2% | 2%[9.22 µM] | -37% | ? | 10%
Cc1ccc(SCc2nc(-c3ccncc3)no2)cc1 | 1% | ? | -2% | 16µM* | -1%
Cc1noc(C)c1NC(=O)N(C)C[C@@H]1Oc2cc(Br)ccc2S(=O)(=O)N([C@H](C)CO)C[C@@H]1C | · | · | 22% | · | ·
CC(=O)N(C1=C(N2CCOCC2)C(=O)c2ccccc2C1=O)c1ccc(C(=O)O)cc1 | -2% | 4.1µM* | 5% | ? | -5%
O=C(Nc1ccccc1N1CCCCC1)c1ccc(OC(F)F)cc1 | 4% | 26% | -9% | 13µM* | 13%
CCCC(=O)Nc1nc2ccc(S(=O)(=O)N3CCCCC3)cc2s1 | 0% | 3.7µM* | -23% | ? | -1%
CCC(C)NC(=O)CSc1ccc(Cl)cc1 (stereo not drawn) | -2% | -2%[9.22 µM] | 14% | -3% | 0%
Nc1nc(N(Cc2ccccc2)Cc2ccccc2)nc(C(F)(F)F)n1 | 14% | ? | 3% | ? | 7%
Cc1cc(C)cc(NC(=O)c2ccc(N3C(=O)C4CCCCC4C3=O)cc2)c1 (stereo not drawn) | -2% | 0% | 11% | 8% | 2%
CCOC(=O)c1cnc2ccc(C)cc2c1Sc1ccccc1 | 2% | 0% | -36% | ? | 14%
Cc1cccc(NC(=O)C(C)n2cc([N+](=O)[O-])cn2)n1 (stereo not drawn) | -2% | -3% | -30% | 1% | -3%
COc1ccc(/C=C/C(=O)O/N=C(\N)c2cccnc2)cc1OC | -5% | -18% | -22% | 9% | -23%
Cc1ccc(C)c(S(=O)(=O)N2CCCOC2CNC(=O)C(=O)NCc2cccnc2)c1 (stereo not drawn) | -1% | -1% | 3% | -8% | -2%
CC(Sc1nc2c(cc1C#N)CCCCC2)C(=O)O (stereo not drawn) | 9% | 9% | ? | 5% | -1%
Cc1ccc(C(=O)CSC2=C(C#N)C(c3ccco3)C3=C(CCCC3=O)N2)cc1 (stereo not drawn) | 21% | 5.8µM* | -40% | 8.2µM* | -1%
Cc1noc(C)c1CSc1cc(C)c2ccccc2n1 | 2% | 0% | -4% | 17% | 5%
CCc1cccc(N=c2c([N+](=O)[O-])nn(-c3ccc(Cl)cc3)n2O)c1 | 18µM* | 11% | -1% | ? | -9%
O=C(c1cc(C2CC2)nn1-c1ccccc1)N1CCN(S(=O)(=O)c2ccccc2F)CC1 | · | · | 2% | · | ·
O=C(CNS(=O)(=O)c1ccc(Br)s1)NCc1ccc(F)cc1 | 4% | -5% | -12% | 9% | -1%
CCN1CCN(c2nc(N(C)c3ccccc3)nc(N)c2[N+](=O)[O-])CC1 | 3% | -132% | 0% | 2% | 4%
O=C(N/N=C/c1ccc(O)cc1O)C(=O)N/N=C/c1ccc(O)cc1O | 3% | 12µM* | -30% | 7% | -19%
CCOC(=O)c1cc(C)sc1NC(=O)c1ccc(Cl)s1 | 3% | 1% | 13% | 3.3µM* | 3%
O=C(CN1C(=O)c2ccccc2C1=O)NC1CCS(=O)(=O)C1 (stereo not drawn) | · | · | -12% | · | ·
SMILES | Mito fusion act | SW480 rereplic | Integrin act MD | MCF10A rerep | AT treatment
CC(OC(=O)c1n[nH]c2ccccc12)C(=O)Nc1ccccc1[N+](=O)[O-] (stereo not drawn) | 22% | -6% | 3% | -2% | -4%
CCOC(=O)CS(=O)(=O)c1nc(-c2ccccc2)cc(C(F)(F)F)n1 | -9% | 2.6µM* | -59% | ? | -4%
Clc1cccc(C(c2ccc3nc[nH]c3c2)n2ccnc2)c1 (stereo not drawn) | · | -2% | · | 11% | ·
Cc1ccc(Nc2nc(-c3sc(C)nc3C)cs2)cc1 | -5% | 2.1µM* | -23% | ? | -15%
CC(Oc1ccccc1)C(=O)NNC(=O)c1ccccn1 (stereo not drawn) | 6% | ? | -25% | 25% | 4%
COc1ccc2nc(NC(=O)c3ccccc3O)sc2c1 | 3% | ? | 13% | 21µM* | 11%
CN1C2C=C3C(C#N)=C(N)C(C#N)(C#N)[C@H](c4c(F)cccc4F)[C@H]3C1CC2 (stereo partly drawn) | -2% | -4% | -8% | 1% | -2%
Cc1cccc(C)c1OCc1cc(C(=O)N2CCCC2c2nonc2C)no1 (stereo not drawn) | 3% | ? | -23% | 8.2µM* | 2%
CN(C)S(=O)(=O)c1ccc(C(=O)Nc2ccccc2SCCC#N)cc1 | -4% | -13% | 5% | -1% | -1%
C#CCOCCOCCOCCNc1nc(N2CCN(C(=O)CCCCCCCCCCNC(=O)[C@H](CCCCN)n3cc(C)nn3)CC2)nc(N2CCN(C(=O)CCCCCCCCCCNC(=O)[C@@H]([C@H](C)O)n3cc(C)nn3)CC2)n1 | -8% | -2% | -20% | ? | -2%
Cn1c(N)c(C(=O)N/N=C/c2ccccc2)sc1=S | -1% | ? | -14% | 23µM* | -13%
CC(C)n1c(C(=O)OCC(=O)NCc2ccc3c(c2)OCO3)cc2sccc21 | ? | 8% | 1% | 15µM* | 4%
Cc1ccc(C=NNC(=O)c2cc(-c3cccnc3)nc3ccccc23)o1 | · | 7.3µM* | -3% | 5.2µM* | 20%
CCCCn1cnc2c(SCc3ccc(Br)cc3)nc(N)nc21 | · | 1% | -15% | ? | ·
Cc1ccc2nc(-c3ccccn3)c(NC3CCCC3)n2c1 | -2% | 16µM* | -48% | ? | -1%
NC(=O)C1(Nc2ccc(C(=O)O)cc2)CCCC1 | · | -12% | 6% | -3% | ·
Cc1ccc(CN2CCCCC2C(=O)Nc2ccc(Oc3cccnc3)cc2)o1 (stereo not drawn) | 0% | 16µM* | -4% | 15µM* | 7%
Nc1cc2nn(-c3ccccc3)nc2cc1Cl | -1% | ? | 0% | 18µM* | 6%
CCn1cc(Cl)c(C(=O)N2N=C3/C(=C/c4cccs4)CCCC3C2c2cccs2)n1 (stereo not drawn) | 23% | 18µM* | -13%[7.66 µM] | 23% | -1%
COc1cc(C=CC(=O)c2cc(OC)c(OC)c(OC)c2)cc(OC)c1OC | · | ? | -57% | 13µM* | ·
COc1ccc(NC(=S)NN(C)C(=S)Nc2ccc(OC)cc2)cc1 | -1% | 3.7µM* | -13% | ? | -1%
N#Cc1c(C(F)(F)F)cc(-c2ccc(F)cc2)[nH]c1=O | 1% | 452% | -3% | 21µM* | 18%

High-throughput results: PubChem BioAssay, National Center for Advancing Translational Sciences (NCATS)
